ABHD5-PLIN5 inh – inhibitors of human ABHD5-perilipin-5 interaction; Q00G26+Q8WTS1; Split G. princeps luciferase complementation, luminescence, 4 h; inhibition, % at 4 µM; 360,000 tested, 0.78% active; AID 602281;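 active = inhibition above the mean inhibition across every tested compound plus 3 SD, cut at about 22% in these data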;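 note: 0% = DMSO only wells and the 100% control is not disclosed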
rCAG RNA binder – binds r(CAG) RNA repeats | 370,000 tested, 1.3% active | r(CAG) RNA repeat, TO-PRO-1 dye displacement fluorescence | inhibition, % at 3 µM;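 active = inhibition above the plate cutoff, the mean of all test compounds on that plate plus 3 SD, cut at about 35% in these data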;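 note: 0% = DMSO alone and 100% = 100 µM mitoxantrone as full dye displacement; higher means more dye released from RNA so lower well fluorescence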
TLR4-MyD88 BLA – inhibitors of human TLR4-MyD88 binding; O00206+Q99836; HeLa CL3-4 TLR4/MyD88 BLA complementation, FRET ratio; inhibition, % at 8.4 µM; 200,000 tested, 0.18% active; AID 861; in the data active = inhibition above about 25%;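 note: 0% = vehicle and 100% = reference inhibitor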
NOD2-RIPK2 inh – NOD2-RIPK2 protein interaction inhibition; O43353; CHO BLA complementation NOD2-RIPK2, CCF4 ratio; inhibition, % at 4.98 µM; 360,000 tested, 0.38% active; in the data active = inhibition above about 21%;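 note: 0% = vehicle only and 100% = reference blocker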
TLR9-MyD88 block – blocks human TLR9 binding to MyD88. CHO BLA complementation TLR9-MyD88, CCF4 FRET ratio. 340,000 tested, 0.21% active. inhibition, % at 4.98 µM. Q9NR96+Q99836. AID 504734;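 active = inhibition above the mean over all tested compounds plus 3 SD, cut at about 21% in these data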;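 note: 0% = DMSO only wells and 100% = clavulanate BLA inhibitor control wells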
PRMT1 FP inh – PRMT1 (human) inhibition, primary screen; 370,000 tested, 1.3% active; inhibition, % at 2.79 µM; recombinant PRMT1, activity-based probe fluorescence polarization;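 active = inhibition above about 21% made by adding two undisclosed values, limit read from the data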
ABHD5 PLIN5 conf – ABHD5-PLIN5 interaction inhibition, confirmed | shares compounds with ABHD5-PLIN5 inh | biochemical ABHD5-PLIN5 interaction, luminescence | inhibition, % at 4 µM | 2,200 tested, 67% active | AID 651612; in the data active = inhibition above about 23%;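 note: 0% = DMSO vehicle wells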
HNF4 split-luc – counter-screen for ABHD5-PLIN5 inhibitors: HNF4 split-luciferase. shares compounds with ABHD5-PLIN5 inh. HNF4 dimerization, luminescence, biochemical. inhibition, % at 4 µM. 2,200 tested, 77% active. AID 651674;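 active = mean inhibition across replicate wells exceeding the computed hit threshold, cut at about 13% in these data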;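 note: light from luciferase halves that rejoin when HNF4 fusion proteins dimerize; 0% = DMSO only wells and the 100% control is not given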
rCAG bind conf – r(CAG) RNA repeat binding, confirmation. shares compounds with rCAG RNA binder. TO-PRO-1 dye displacement fluorescence. inhibition, % at 3 µM. 4,300 tested, 70% active. AID 652065;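 active = inhibition above a per-plate cutoff, the mean inhibition of sample wells plus 3 SD, cut at about 35% in these data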;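 note: loss of TO-PRO-1 fluorescence as compound displaces dye from 1x1 AA loop RNA; 0% = DMSO only wells and 100% = 100 µM mitoxantrone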
DNA CAG counter – disrupts DNA CAG TO-PRO-1 complex, flagging rCAG hits. AID 652068. inhibition, % at 3 µM. 4,300 tested, 94% active. shares compounds with rCAG RNA binder. d(CAG) DNA oligo TO-PRO-1 dye displacement, fluorescence;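 active = inhibition above its plate's cutoff, the mean test-well inhibition plus 3 SD, cut at about 4.8% in these data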;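 note: 0% = DNA dye mix with DMSO and 100% = 100 µM mitoxantrone; hits displace the dye from DNA and so lower well fluorescence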
PRMT1 confirm – confirmation of human PRMT1 inhibitors | inhibition, % at 2.79 µM | shares compounds with PRMT1 FP inh | 3,300 tested, 42% active | recombinant His-PRMT1, activity-based probe fluorescence polarization;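 active = mean inhibition across replicates above the hit cutoff derived for the earlier primary screen, cut at about 22% in these data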
Starred values were filed as active, the others as inactive; / = no result given. Compounds with a hit are over-represented: about 3.3% of the library has one in this group of screens.

SMILES	ABHD5-PLIN5 inh	rCAG RNA binder	TLR4-MyD88 BLA	NOD2-RIPK2 inh	TLR9-MyD88 block	PRMT1 FP inh	ABHD5 PLIN5 conf	HNF4 split-luc	PRMT1 confirm	others
Cc1ccc(/C=C/C(=O)NCCc2cccc(Cl)c2)o1	40*	0	/	0	4	46*	68*	79*	90*
O=C(O)CNC(=O)CC1S/C(=N/N=C/c2ccccc2O)NC1=O (centres undefined)	-9	-1	-13	-8	0	3	/	/	/
O=C1CCCC(=O)C1CS(=O)(=O)c1ccccc1	41*	4	-4	4	1	44*	46*	98*	27*
O=C(c1cc(F)c(F)cc1Cl)N1CCN(S(=O)(=O)c2cccs2)CC1	-6	0	/	5	4	0	/	/	/
Fc1cccc(Cc2c(-c3ccco3)nc3ccc(Br)cn23)c1	72*	19	/	6	/	34*	44*	78*	11
CN(C)S(=O)(=O)c1cccc(NC(=O)c2ccc(Sc3nncn3C)c([N+](=O)[O-])c2)c1	1	14	-3	-2	-1	-2	/	/	/
O=C(COC(=O)c1ccc(S(=O)(=O)N2CCCCC2)cc1)NCc1ccc(F)cc1	-8	-2	/	0	4	4	/	/	/
O=c1c(-c2ccco2)nc2ccccc2n1C(c1ccccn1)c1nc2ccccc2[nH]1 (centres undefined)	37*	24	/	-22	/	57*	33*	59*	12
C=C[C@]1(C)C=C2C(=O)[C@@]3(O)OC(=O)[C@@]4(CCCC(C)(C)[C@H]34)[C@@]2(O)CC1	72*	8	/	9	/	61*	61*	81*	6
Cc1cc(=O)oc2c(C(=O)/C=C/c3ccccc3)c(O)ccc12	8	8	1	-22	-4	3	/	/	/
Cc1ccc(/C=C/C(=O)NC2CCCCCCC2)o1	50*	8	2	8	2	50*	55*	71*	59*
CCOC(=O)C1=C(C)N=c2s/c(=C\c3ccncc3)c(=O)n2C1c1ccc2c(c1)OCO2 (centres undefined)	-13	17	-2	-13	-6	8	/	/	/
O=S(=O)(NC1=NCCCCC1)c1ccc2sc(NS(=O)(=O)c3ccc4ccccc4c3)nc2c1	47*	56*	/	-7	-5	44*	9	-35	27*	rCAG bind conf=63*;DNA CAG counter=28*
COCCNC(=O)C1=NOC(Cn2cc(C#N)c(=O)n(C)c2=O)C1 (centres undefined)	0	-2	15	3	5	-2	/	/	/
CCN(CC)S(=O)(=O)c1cccc(C(=O)N/N=C2\CC(=O)CC(C)(C)C2)c1	0	4	10	-3	-11	17	/	/	/
Cc1oc(=O)c(NC(=O)c2cccc(Cl)c2)cc1C(=O)c1ccccc1	34*	7	4	2	1	51*	18	100*	24*
COC1=CC(=O)C(C2CC(=O)c3c(O)cc(O)cc3O2)=CC1=O (centres undefined)	29*	20	/	3	-6	48*	82*	93*	89*
CCn1c(O)c(N=NC(=S)NCC2CCCO2)c2ccccc21 (centres undefined)	4	-1	-22	-5	5	2	/	/	/
COc1cc(/C=C/C=C2/CC/C(=C/C=C/c3ccc(O)c(OC)c3)C2=O)ccc1O	26*	80*	/	-10	-3	54*	62*	68*	13
O=C(O)/C=C/C(=O)c1ccc2c(c1)NC(=O)CO2	90*	-2	3	6	5	35*	91*	105*	47*
CC1=C(C(=O)Nc2ccccc2)C(c2ccc(Cl)cc2)n2c(s/c(=C/c3cccc(OCC(=O)O)c3)c2=O)=N1 (centres undefined)	27*	67*	-5	5	-13	26*	49*	29*	5	rCAG bind conf=87*;DNA CAG counter=63*
CC(=O)C(=Cc1ccccc1)c1ccccc1	12	-2	/	-8	/	7	/	/	/
Cc1ccc(SC(CC(=O)c2ccc(C)cc2)C(=O)O)cc1 (centres undefined)	69*	11	-19	10	-5	59*	29*	73*	69*
Cc1ccc(/C=C/C(=O)OCC(=O)NCCc2ccc(S(N)(=O)=O)cc2)o1	2	4	/	-64	0	5	/	/	/
Cc1cccc(NC(=O)C(=O)NNC(=O)c2ccc(C(C)(C)C)cc2)c1	-11	5	/	-5	-13	0	/	/	/
SMILES	ABHD5-PLIN5 inh	rCAG RNA binder	TLR4-MyD88 BLA	NOD2-RIPK2 inh	TLR9-MyD88 block	PRMT1 FP inh	ABHD5 PLIN5 conf	HNF4 split-luc	PRMT1 confirm	others
C=CCC(Nc1ccccc1)C12C=CC(O1)C(C(=O)OC)=C2C(=O)OC (centres undefined)	26*	-3	10	17	-1	0	86*	90*	/
O=C1OC(c2ccccc2)=N/C1=C\C=C\c1ccco1	39*	5	0	0	11	26*	15	35*	7
COc1ccc(Cc2c(C3CCCCC3)nc3c(Cl)cc(C(F)(F)F)cn23)c(C)c1	18	8	/	-7	/	3	/	/	/
COC(=O)[C@]12C[C@H](CC(=O)NCc3ccc(C)o3)C(=O)N(Cc3ccccc3)C1=C[C@H](C(C)(C)C)O[C@@H]2C	/	4	/	/	/	12	/	/	/
O=C(O)c1cc(N2C(=O)C=CC2=O)cc(N2C(=O)C=CC2=O)c1	24*	15	/	-5	3	75*	80*	109*	97*
CC(C)(C)NC(=O)C(c1ccccc1)n1c(=O)c(-c2ccco2)nc2ccccc21 (centres undefined)	75*	36*	/	-6	/	26*	77*	26*	16
COC(=O)[C@]12C[C@H](CC(=O)NCC3CCCCC3)C(=O)N(Cc3ccco3)C1=C[C@H](C(C)C)O[C@@H]2C1CC1	/	2	/	/	/	3	/	/	/
C=CCSc1nc(-c2ccccc2)c(C#N)c(=O)[nH]1	-1	13	24	-1	3	5	/	/	/
Cc1ccc(S(=O)(=O)N(C)CCCC(=O)NC(C)(C)CO)cc1	6	-4	0	-1	3	-6	/	/	/
Cc1cc(C(=O)CSc2nnnn2-c2ccccc2)c(C)n1CC1CCCO1 (centres undefined)	-7	0	10	6	0	-2	/	/	/
Cc1ccc(S(=O)(=O)N2CCOCC2)cc1C(=O)OCCOc1cccc(Cl)c1	6	-3	/	-7	5	8	/	/	/
